According to PubChem BioAssay (NCATS):
Inconclusive results are not listed. Calls of active or inactive are those of the source. Unless noted, the rule behind the calls is not given here.

Key:
[1] = qHTS profiling for inhibitors of Plasmodium falciparum (DD2) proliferation (AID 743323); conditions: lower = more inhibition; at 28.7 µM (top of the series) unless noted
Method in brief: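 Parasite DNA quantified by SYBR Green fluorescence (ex 485, em 535 nm) after saponin/Triton lysis and overnight dark incubation. Cultures: 0.3% parasitemia, 2.5% hematocrit, 72 h, 37 C; data scaled between DMSO and 0.29 uM artemisinin.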

[2] = qHTS profiling for inhibitors of Plasmodium falciparum (HB3) proliferation (AID 743324; active = well fitted curve in the direction sought with a large enough effect; an effect the other way counts as inactive or inconclusive;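 note: 100% = DMSO vehicle wells and 0% = artemisinin-treated control wells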); conditions: Plasmodium falciparum HB3 blood-stage proliferation; at 28.7 µM (top of the series) unless noted
Method in brief: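 SYBR Green fluorescence (485 ex/535 em) of lysed cultures, incubated overnight at room temperature in the dark, quantifies parasite DNA. Infected erythrocytes at 0.3% parasitemia and 2.5% hematocrit were exposed 72 h; values normalized to DMSO and 0.29 uM artemisinin controls.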

[3] = qHTS profiling of the MIPE4 collection as inhibitors of Plasmodium falciparum (3D7) proliferation (AID 743344);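 note: scaled between DMSO vehicle wells and 0.29 µM artemisinin as full inhibition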; conditions: P. falciparum 3D7 in erythrocytes, SYBR Green DNA fluorescence, 72 h
Method in brief: (§1)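 Parasite DNA was quantified by SYBR Green I fluorescence (ex 485, em 535 nm) after overnight lysis in saponin/Triton buffer at room temperature. Cultures at 0.3% parasitemia and 2.5% hematocrit were first exposed to compound for 72 h at 37 C; signals were normalised to artemisinin (0.29 uM) and vehicle wells.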

[4] = qHTS profiling of the MIPE4 collection as inhibitors of Plasmodium falciparum (DD2) proliferation (AID 743345); conditions: P. falciparum Dd2 in erythrocytes, SYBR Green DNA, 72 h
Method in brief: as §1

[5] = qHTS profiling of the MIPE4 collection as inhibitors of Plasmodium falciparum (HB3) proliferation (AID 743347);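 note: plate controls were DMSO vehicle wells for no effect and artemisinin wells for full effect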; conditions: P. falciparum HB3 in erythrocytes, SYBR Green DNA, 72 h
Method in brief: as §1

[6] = High-throughput drug toxicity screening in the BPDCN cell line Gen2.2 (AID 1224824); conditions: Gen2.2 BPDCN cells; at 45.8 µM (top of the series) unless noted;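 note: cells exposed to compounds for 48 h before reading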
Method in brief: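 Readout is ATP luminescence from Gen2.2 cells after two days of drug exposure in serum-containing medium at 37 °C. Values express percent activity, with vehicle defining full signal and 9.2 uM bortezomib defining zero.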

[7] = High-throughput drug toxicity screening in the BPDCN cell line Cal-1 (AID 1224825); conditions: Cal-1 BPDCN cell viability, qHTS; at 45.8 µM (top of the series) unless noted
Method in brief: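 Percent activity derived from CellTiter-Glo luminescence, scaling DMSO to 100% and 9.2 uM final bortezomib to 0%. BPDCN Cal-1 cells (500/well, RPMI plus 10% FBS) incubated with compounds 48 hours at 37C before reading.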

[8] = qHTS assay for measurement of the activity of small molecule inhibitors on Zika virus induced Caspase-3 activity in human iPSC derived neural progenitor cells (hNPCs) (AID 1224857; active = well fitted curve in the direction sought with a large enough effect; an effect the other way counts as inactive or inconclusive; note: % of control where 0% means no effect; nearly all actives have a fitted effect of over 65% in size)
Method in brief: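 Percent inhibition of virus-induced caspase-3/7 luminescence (Caspase-Glo), scaled between uninfected cells and Zika-infected cells. hNPCs received compound 1 hr before ZIKV at 2 FFU/cell, with 6 hours infection at 37 C.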

[9] = qHTS assay for measurement of the activity of small molecule inhibitors on Zika virus induced Caspase-3 activity in human astrocytoma cells (AID 1224859; active = well fitted curve in the direction sought with a large enough effect; an effect the other way counts as inactive or inconclusive;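 note: plate controls were ZIKV-infected untreated cells for no effect and uninfected cells for full effect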)
Method in brief: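 Luminescent caspase-3/7 read-out (30 min reagent, room temperature) in human SNB-19 cells infected 6 h with ZIKV (2 FFU/cell) after 1 h compound pre-incubation; Data were normalised to uninfected and infected wells.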

[10] = qHTS Screen of the MIPE 4.0 Collection Against Ewings Sarcoma (RDES) (AID 1259252; active = well fitted curve in the direction sought with a large enough effect; an effect the other way counts as inactive or inconclusive; note: nearly all actives have a fitted effect of over 35% in size; note: potency is the fitted concentration of half-maximal effect)
Method in brief: (§2)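 Cells plated in serum-containing RPMI (5% FBS) and treated with compound dilutions for 48 h. Readout luminescent viability; normalization relied on vehicle (no inhibition) and media-only columns (full inhibition).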

[11] = qHTS Screen of the MIPE 4.0 Collection Against Ewings Sarcoma (TC32) (AID 1259256; active = well fitted curve in the direction sought with a large enough effect; an effect the other way counts as inactive or inconclusive; note: nearly all actives have a fitted effect of over 45% in size; note: potency is the fitted concentration of half-maximal effect)
Method in brief: as §2

[12] = qHTS assay to identify small molecule inhibitors of chordoma cells - UCH-2 (AID 1259356; active = well fitted curve in the direction sought with a large enough effect; an effect the other way counts as inactive or inconclusive; note: % is set by controls: 0 for no effect and ±100 for the full control effect)
[13] = qHTS profiling of the MIPE4 collection as inhibitors of Plasmodium falciparum (DD2) proliferation (Rep 2) (AID 743346); conditions: P. falciparum Dd2 in erythrocytes, SYBR Green DNA, 72 h; at 28.5 µM (top of the series) unless noted
Method in brief: as §1

[14] = qHTS Screen of the MIPE 4.0 Collection Against Ewings Sarcoma (EW8) (AID 1259255; active = well fitted curve in the direction sought with a large enough effect; an effect the other way counts as inactive or inconclusive; note: nearly all actives have a fitted effect of over 35% in size; note: potency is the fitted concentration of half-maximal effect;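 for viability: 100% = DMSO-treated cells and 0% = medium-only wells without cells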)
Method in brief: as §2

[15] = Identifying Small Molecule Inhibitors of Pancreatic Cancer Stem Cells (A2780, Spheroid) (AID 1259357; active = well fitted curve in the direction sought with a large enough effect; an effect the other way counts as inactive or inconclusive;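 note: spheroids pre-formed over 14 days in stem cell medium on hydrogel; compound exposure lasted 48 h before the ATP luminescence read; 100% = DMSO treated cells and 0% = wells without cells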); conditions: Potency: A2780 spheroid viability
Method in brief: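 Spheroids grown 14 days in stem cell media on hydrogel-coated nonadherent plates; 2D lines seeded directly. Compounds added after 4 h attachment, 48 h at 37C, 5% CO2; CellTiter-Glo luminescence normalized to DMSO (no inhibition) and no-cell wells (full inhibition).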

[16] = Identifying Small Molecule Inhibitors of Pancreatic Cancer Stem Cells (Panc1, Spheroid) (AID 1259359; active = well fitted curve in the direction sought with a large enough effect; an effect the other way counts as inactive or inconclusive;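 note: potency is the fitted concentration of half-maximal effect; compound exposure lasted 48 h before reading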)
Method in brief: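 Endpoint: ATP-based luminescence, 48 h drug exposure. Bortezomib at 9.2 uM final as full-kill control; DMSO vehicle as negative control; activity normalized between vehicle and cell-free wells.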

[17] = Identifying Small Molecule Inhibitors of Pancreatic Cancer Stem Cells (A278, Adherent) (AID 1259361; active = well fitted curve in the direction sought with a large enough effect; an effect the other way counts as inactive or inconclusive;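 note: viability read after 48 h compound exposure; nearly all actives have a fitted effect of over 35% in size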)
Method in brief: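 Pre-formed 14-day tumor spheroids or adherent cells dosed and incubated 48 h, 37C, 5% CO2. Viability assessed by CellTiter-Glo.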

[18] = at 28.5 µM (top of the series) unless noted

With `Clc1ccc(COC(Cn2ccnc2)c2ccc(Cl)cc2Cl)c(Cl)c1` (configuration not stated) the activity, percent of control [1] was -0.374%, the remaining proliferation (% of control), lower = more inhibition [2] was -0.548% and the parasite growth, % of DMSO control ([3]; at 9.64 µM (top of the series)) was 4.92%. It also gave a parasite growth, % of DMSO control ([3]; at 28.5 µM (top of the series)) of 5.47%, a parasite growth remaining, % of DMSO control (lower = more inhibition) ([4]; at 9.64 µM (top of the series)) of 11.2% and a parasite growth remaining, % of DMSO control (lower = more inhibition) ([4]; at 28.5 µM (top of the series)) of 6.56%. For the same molecule, the growth, % of control ([5]; at 9.64 µM (top of the series)) was 8.03%, the growth, % of control ([5]; at 28.5 µM (top of the series)) was 5.5% and the cell viability, % of control (lower = more cytotoxic) [6] was 90.5%. The viability (% of control) [7] was 72.7%, the Potency [8] was “inactive” and the Potency [9] was “inactive”. The Potency [10] was 26.4 µM (active), the Potency [11] was 18.7 µM (active) and the outcome [12] was “inactive”.
Work on `CCN1CCN(c2ccc(Nc3cc(N(C)C(=O)Nc4c(Cl)c(OC)cc(OC)c4Cl)ncn3)cc2)CC1` yielded a parasite growth, % of DMSO control [3, 18] of 4.57%, a parasite growth remaining, % of DMSO control (lower = more inhibition) [4, 18] of 5.88% and a parasite growth, % of control (lower = inhibition) [13] of 8.62%. For the same molecule, the growth, % of control [5, 18] was 2.41%, the cell viability, % of control (lower = more cytotoxic) [6] was 147% and the viability (% of control) [7] was 90.9%. The Potency [8] was “inactive”, the Potency [9] was “inactive” and the Potency [10] was “inactive”. The Potency [14] was “inactive” and the Potency [11] was “inactive”.
In the case of `CNc1nc(Nc2ccc(C(=O)N3CCOCC3)cc2OC)ncc1Cl`, the parasite growth, % of DMSO control [3, 18] was 69.3%, the parasite growth remaining, % of DMSO control (lower = more inhibition) [4, 18] was 90.3% and the growth, % of control [5, 18] was 54.9%. For the same molecule, the cell viability, % of control (lower = more cytotoxic) [6] was 103%, the viability (% of control) [7] was 93.7% and the Potency [8] was “inactive”. For the same molecule, the Potency [9] was “inactive”, the Potency [10] was “inactive” and the Potency [14] was “inactive”.
Molecule `Cc1ccc(C(=O)N(CCCN)[C@@H](c2oc3cc(Cl)ccc3c(=O)c2Cc2ccccc2)C(C)C)cc1` has a parasite growth, % of DMSO control [3, 18] of 4.68%, a parasite growth remaining, % of DMSO control (lower = more inhibition) [4, 18] of 8.7% and a parasite growth, % of control (lower = inhibition) [13] of 8.99%. It also gave a growth, % of control [5, 18] of 5.08%, a cell viability, % of control (lower = more cytotoxic) [6] of 8.98% and a viability (% of control) [7] of 3.72%. The Potency [8] was “inactive”, the Potency [9] was “inactive” and the Potency [10] was “inactive”. The Potency [14] was “inactive” and the Potency [11] was “inactive”.
`CC1=C[C@@H]2[C@@H]([C@@H](O)C[C@@]3(C)[C@H]2C[C@@H](C)[C@]3(O)C(=O)CO)[C@@]2(C)Cc3cnn(-c4ccccc4)c3C=C12` gave an activity, percent of control [1] of -0.0711%, a remaining proliferation (% of control), lower = more inhibition [2] of 0.0764% and a parasite growth, % of DMSO control [3, 18] of 33.4%. The parasite growth remaining, % of DMSO control (lower = more inhibition) [4, 18] was 8.93%, the parasite growth, % of control (lower = inhibition) [13] was 46.9% and the growth, % of control [5, 18] was 11.6%. For the same molecule, the cell viability, % of control (lower = more cytotoxic) [6] was 24.4%, the viability (% of control) [7] was 32.5% and the Potency [8] was “inactive”. For the same molecule, the Potency [9] was “inactive”, the Potency [10] was 23.5 µM (active) and the Potency [11] was 23.5 µM (active). The Potency [15] was “inactive”, the Potency [16] was 20.9 µM (active) and the IC50 (viability decrease) [17] was 20.9 µM (active).
`CCCCN(CCCC)CC(O)c1cc(Cl)cc2c1-c1ccc(Cl)cc1C2=Cc1ccc(Cl)cc1` (configuration not stated) showed a parasite growth, % of DMSO control [3, 18] of 8.66%, a parasite growth remaining, % of DMSO control (lower = more inhibition) [4, 18] of 7.19% and a parasite growth, % of control (lower = inhibition) [13] of 11.5%. For the same molecule, the growth, % of control [5, 18] was 11.8%, the cell viability, % of control (lower = more cytotoxic) [6] was 27% and the viability (% of control) [7] was 63%. The Potency [8] was “inactive”, the Potency [9] was “inactive” and the Potency [10] was “inactive”. For the same molecule, the Potency [14] was “inactive”.
In the case of `C[C@@]1(C(=O)Nc2ccc(F)nc2)CCCN1c1nc(Nc2cc(C3CC3)[nH]n2)c2cccn2n1`, the parasite growth, % of DMSO control [3, 18] was 10.3%, the parasite growth remaining, % of DMSO control (lower = more inhibition) [4, 18] was 14.6% and the parasite growth, % of control (lower = inhibition) [13] was 23.8%. The growth, % of control [5, 18] was 4.94%, the cell viability, % of control (lower = more cytotoxic) [6] was 131% and the viability (% of control) [7] was 17.3%. For the same molecule, the Potency [8] was “inactive”, the Potency [9] was “inactive” and the Potency [10] was 2.64 µM (active). For the same molecule, the Potency [14] was 1.05 µM (active) and the Potency [11] was 0.418 µM (active).
